From PubChem BioAssay (NCI) come the findings set out here.

The panel holds about 83,000 compounds, 20% with a hit somewhere; the sample as a whole holds those more often.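 Compound tested at a single concentration for 48 hours in 96-well plates; a percent growth value below 10 was scored as active.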 A number with no mark means an inactive call. The source made the active and inactive calls.

Among the test systems are NCI-H23 lung; NCI-H226 lung; NCI-H322M lung; HOP-62 NSCLC; NCI-H460 lung; HOP-92 NSCLC; NCI-H522 lung; A549/ATCC NSCLC; 786-0 renal; COLO 205 colon; DU-145 prostate; K-562 leukemia; MALME-3M melanoma; MDA-MB-231 breast; RXF 393 renal; SF-268 CNS; SF-295 CNS; SF-539 CNS; UACC-257 melanoma; M14 melanoma.
Holding throughout (assay): NCI-60 one-dose screen, 48 h (100 = growth as untreated, 0 = no growth, -100 = all killed)
Holding throughout (settings): 10 µM unless noted

`CC(C)(C)c1ccc(OCCCCCCCN2CCNCC2)cc1`: the growth was 51.9% in the assay on NCI-H23 lung; 70.3% in the assay on NCI-H226 lung; 53.6% in the assay on NCI-H322M lung; 54% in the assay on HOP-62 NSCLC; -14.9% (active) with NCI-H460 lung; 33.3% in the assay on HOP-92 NSCLC. The growth with NCI-H522 lung is 72.9%; in the assay on A549/ATCC NSCLC, 44.9%; in the assay with 786-0 renal it was 23.9%; in the assay with COLO 205 colon, -60.9% (active); in the assay on DU-145 prostate it was 45.6%; in the assay on K-562 leukemia, 0.406% (active). Moreover, the growth is -50.4% (active) in the assay on MALME-3M melanoma; 19.3% with MDA-MB-231 breast; 28.2% with RXF 393 renal; 59.5% with SF-268 CNS; 17.3% with SF-295 CNS; 67.3% with SF-539 CNS. Also, the growth in the assay on UACC-257 melanoma is 48.2%; in the assay with M14 melanoma, 45.2%.

`C=C(C)[C@@H]1CC[C@]2(C=O)CC[C@]3(C)[C@H](CC[C@@H]4[C@@]5(C)C/C(=C/c6cccnc6)C(=O)C(C)(C)[C@@H]5CC[C@]43C)[C@@H]12`: the growth with NCI-H23 lung was 75.6%; in the assay on NCI-H226 lung, 91.3%; in the assay on NCI-H322M lung, 100%; in the assay with HOP-62 NSCLC, 119%; in the assay on NCI-H460 lung, 85.7%; in the assay with HOP-92 NSCLC it was 83.9%. The growth in the assay with NCI-H522 lung was 72%; in the assay on A549/ATCC NSCLC, 57.1%; in the assay on 786-0 renal, 101%; in the assay with COLO 205 colon, 95.5%; with DU-145 prostate, 92.1%; in the assay with K-562 leukemia, 32.3%. Further, the growth was 88.1% in the assay with MALME-3M melanoma; 93.8% in the assay on MDA-MB-231 breast; 83.2% in the assay with RXF 393 renal; 85.8% in the assay with SF-268 CNS; 86.9% with SF-295 CNS; 96.5% in the assay with SF-539 CNS. The growth is 84.5% in the assay on UACC-257 melanoma and 78.5% with M14 melanoma.

`C=C(C)[C@@H]1CC[C@]2(C(=O)O)CC[C@]3(C)[C@H](CC[C@@H]4[C@@]5(C)C/C(=C/c6cccc(I)c6)C(=O)C(C)(C)[C@@H]5CC[C@]43C)[C@@H]12`: the growth with NCI-H23 lung was 20.3%; in the assay on NCI-H226 lung it was 31.5%; with NCI-H322M lung, 37.2%; with HOP-62 NSCLC it was 21.8%; in the assay with NCI-H460 lung it was 11.8%; with HOP-92 NSCLC, 16%. The growth with NCI-H522 lung was 10%; with A549/ATCC NSCLC, 17.2%; in the assay on 786-0 renal, 25%; in the assay on COLO 205 colon it was 28%; in the assay on DU-145 prostate it was 28.7%; in the assay with K-562 leukemia, 12.5%. Moreover, the growth was 53.3% in the assay on MALME-3M melanoma; 56% with MDA-MB-231 breast; 51.9% in the assay with RXF 393 renal; 25.5% in the assay on SF-268 CNS; 26.7% with SF-295 CNS; 48.3% in the assay with SF-539 CNS. The growth in the assay on UACC-257 melanoma was 20.7%; in the assay on M14 melanoma it was 30.3%.

Turning to `C=C(C)[C@@H]1CC[C@]2(c3nnc(-c4ccncc4)o3)CC[C@]3(C)[C@H](CC[C@@H]4[C@@]5(C)CCC(=O)NC(C)(C)[C@@H]5CC[C@]43C)[C@@H]12`, the growth in the assay with NCI-H23 lung was 94.7%; in the assay with NCI-H226 lung, 87.8%; in the assay with NCI-H322M lung, 94.3%; in the assay with HOP-62 NSCLC, 97.9%; in the assay with NCI-H460 lung it was 98.5%; in the assay with HOP-92 NSCLC, 71.9%. The growth in the assay on NCI-H522 lung is 93.9%; in the assay on A549/ATCC NSCLC it was 92.8%; in the assay on 786-0 renal it was 96.2%; with COLO 205 colon it was 109%; in the assay with DU-145 prostate, 108%; with K-562 leukemia, 80.5%. Besides, the growth in the assay with MALME-3M melanoma is 101%; with MDA-MB-231 breast, 89.8%; in the assay with RXF 393 renal it was 97.9%; in the assay on SF-268 CNS, 89.5%; in the assay on SF-295 CNS, 99.4%; in the assay on SF-539 CNS it was 96.9%. In addition, the growth is 97.9% in the assay on UACC-257 melanoma and 99% in the assay with M14 melanoma.

On to `CC(=O)NC1=C(C#N)C(c2ccccc2Cl)c2c(ccc3ccccc23)O1` (stereo not given), for which the growth is 76.2% with NCI-H23 lung; 83.5% in the assay with NCI-H226 lung; 86.8% in the assay on NCI-H322M lung; 59.2% with HOP-62 NSCLC; 39.1% in the assay with NCI-H460 lung; 72.5% in the assay on HOP-92 NSCLC. Besides, the growth is 39.2% in the assay on NCI-H522 lung; 67.1% in the assay on A549/ATCC NSCLC; 82.7% in the assay with 786-0 renal; 79.5% with COLO 205 colon; 89.1% in the assay with DU-145 prostate; 19.4% in the assay on K-562 leukemia. The growth was 48.4% in the assay on MALME-3M melanoma; 66.6% in the assay on MDA-MB-231 breast; 77.2% in the assay with RXF 393 renal; 68.5% in the assay on SF-268 CNS; 25.7% with SF-295 CNS; 58.4% in the assay with SF-539 CNS. In addition, the growth in the assay on UACC-257 melanoma is 76.7%; with M14 melanoma, 31.1%.

For `COc1ccc(/C=C(\C#N)c2cc3ccccc3n2S(C)(=O)=O)cc1`, the growth is 89.8% in the assay with NCI-H23 lung; 89.7% in the assay on NCI-H226 lung; 99.6% in the assay on NCI-H322M lung; 91.5% in the assay on HOP-62 NSCLC; 105% in the assay with NCI-H460 lung; 86.5% with HOP-92 NSCLC. Besides, the growth in the assay on NCI-H522 lung is 73.5%; with A549/ATCC NSCLC, 104%; in the assay with 786-0 renal, 99.9%; in the assay on COLO 205 colon, 111%; in the assay with DU-145 prostate, 98.2%; in the assay on K-562 leukemia it was 30.8%. Also, the growth in the assay on MALME-3M melanoma is 66.5%; in the assay with MDA-MB-231 breast, 85.4%; in the assay with RXF 393 renal it was 78.1%; in the assay on SF-268 CNS, 88%; in the assay on SF-295 CNS it was 71.6%; in the assay on SF-539 CNS it was 79.1%. For the same molecule, the growth in the assay on UACC-257 melanoma was 90.2%; in the assay with M14 melanoma it was 56.1%.

As for `O=P(O)(c1ccccc1)c1ccccc1I`, the growth with NCI-H23 lung was 96.4%; in the assay with NCI-H226 lung it was 90%; in the assay with NCI-H322M lung it was 94.1%; in the assay on HOP-62 NSCLC, 94.8%; in the assay on NCI-H460 lung it was 97.2%; in the assay with HOP-92 NSCLC it was 83.9%. For the same molecule, the growth with NCI-H522 lung was 80.7%; in the assay with A549/ATCC NSCLC, 71.2%; in the assay with 786-0 renal, 109%; in the assay with COLO 205 colon, 107%; in the assay on DU-145 prostate, 109%; in the assay with K-562 leukemia, 93.8%. Further, the growth in the assay on MALME-3M melanoma was 87.5%; in the assay with MDA-MB-231 breast it was 97.1%; in the assay with RXF 393 renal, 102%; in the assay with SF-268 CNS, 99.8%; in the assay on SF-295 CNS, 93.7%; with SF-539 CNS, 101%. The growth is 76.5% in the assay with UACC-257 melanoma and 90.1% in the assay on M14 melanoma.
